This is a sample that favours compounds with a hit; in the whole collection about 3.4% have one here.
APP 5'UTR act: activators of APP 5'UTR luciferase reporter, primary screen, SH-SY5Y cells; SH-SY5Y APP 5'UTR luciferase reporter, luminescence; zero percent = DMSO vehicle wells; activation, % at 2 µM; actives 1% (n = 190,000); AID 1276, 2008;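 active = activation above a set limit, based on mean plus 3 SD of controls, cut at about 140% in these data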
hgDAF12 agonist: H. glycines DAF-12 receptor agonists, primary screen, cell-based, luminescence, HEK293, GAL4 fusion, UAS-luciferase. HEK293 GAL4-hgDAF12 UAS-luciferase reporter, agonist luminescence; normalized to butyrate control. activation, % at 6.8 µM. actives 1.8% (n = 370,000);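 active = activation above a cutoff set at the mean of all screened compounds plus 3 SD, cut at about 10% in these data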
NF-kB neuron act: activators of NF-kB expression in neurons, primary screen, cell-based, HTS; human neuronal cells, NF-kB reporter expression; active compounds read high; fold change at 12.5 µM; actives 1.6% (n = 190,000); in the data active = fold change above about 3.3
ssDAF12 agonist: S. stercoralis DAF-12 nuclear receptor activators, primary screen, cell-based, luminescence, HEK293, GRIP1 co-expression, lit1-tk-luc | Nuclear hormone receptor DAF-12 (Strongyloides stercoralis) | HEK293 ssDAF-12/GRIP1 lit1-tk-luc reporter; % of 3 µM dafachronic acid response | activation, % at 6.8 µM | actives 1% (n = 370,000);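 active = activation above the mean over all tested compounds plus 3 SD, cut at about 0.9% in these data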
hcDAF-12 act: H. contortus DAF-12 nuclear receptor activators, primary screen, cell-based, luminescence, HEK293, lit1-tk-luc reporter; HEK293 hcDAF-12 lit1-tk-luc reporter; 0% DMSO, 100% Δ7-dafachronic acid; activation, % at 6.8 µM; actives 1.4% (n = 370,000);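 active = activation above the mean of all tested compounds plus 3 SD, cut at about 5.5% in these data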
LXRb hcDAF ctr: LXR agonists, Gal4 luciferase reporter, confirmation, counter-screen for hcDAF-12 agonist project, cell-based, luminescence, HEK293, H. contortus campaign | shares compounds with hcDAF-12 act | HEK293 Gal4-LXR tk-luc reporter, 24 h; normalized: DMSO 0%, positive control 100% | activation, % at 6.8 µM | 3,400 tested, under 10 active | AID 743027, 2013;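 active = mean percent activation of the reporter above a cutoff set as the average over tested compounds plus their standard deviation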
Target sequence (P55055 whole entry, looked up, the tested form may be a part): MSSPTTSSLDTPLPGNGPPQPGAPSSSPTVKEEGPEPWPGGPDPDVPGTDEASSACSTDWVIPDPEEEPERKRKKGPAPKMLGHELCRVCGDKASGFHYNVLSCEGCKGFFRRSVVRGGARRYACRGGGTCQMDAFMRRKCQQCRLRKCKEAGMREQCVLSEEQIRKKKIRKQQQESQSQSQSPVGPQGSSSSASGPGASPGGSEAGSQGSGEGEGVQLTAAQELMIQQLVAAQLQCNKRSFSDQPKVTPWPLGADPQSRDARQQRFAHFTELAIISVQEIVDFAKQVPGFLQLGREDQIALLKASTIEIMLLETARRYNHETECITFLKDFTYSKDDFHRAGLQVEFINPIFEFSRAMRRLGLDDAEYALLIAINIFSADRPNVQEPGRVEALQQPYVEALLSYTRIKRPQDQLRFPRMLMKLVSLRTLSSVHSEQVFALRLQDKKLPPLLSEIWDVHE
hcDAF12 ag: H. contortus DAF-12 receptor agonists, confirmation, cell-based, luminescence, HEK293, lit1-tk-luc, triplicate. shares compounds with hcDAF-12 act. HEK293 hcDAF-12 lit1-tk-luc reporter; % of Δ7-dafachronic acid response. activation, % at 6.8 µM. actives 61% (n = 3,400). AID 743032, 2013;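 active = mean activation across triplicate tests above the threshold derived from the earlier primary screen, cut at about 5.5% in these data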
Large screens that a line does not name were inactive (follow-up assays come after a bar, where shown).

Cc1ccc(C)c2sc(NC(=O)c3ccc(N4CCCCC4)c([N+](=O)[O-])c3)nc12	none
COC(=O)C1CN(CC(C)C)CCS(=O)(=O)N1Cc1cccc(Cl)c1 (centres undefined)	none (no result: APP 5'UTR act, NF-kB neuron act)
O=C(CC(=O)c1c(F)cccc1Cl)c1ccccc1O	hcDAF-12 act 9.1 (no result: APP 5'UTR act, NF-kB neuron act) | LXRb hcDAF ctr inactive | hcDAF12 ag 6.9
COc1ccc(Cl)cc1C(=O)Nc1ccc2c(c1)OCCO2	ssDAF12 agonist 3.0, hcDAF-12 act 8.6 (no result: APP 5'UTR act, NF-kB neuron act) | LXRb hcDAF ctr inactive | hcDAF12 ag 12
CCc1ccc(C(=O)COC(=O)c2nn(C)c(=O)c3ccccc23)cc1	none
Cc1cc(C)n(-c2ncnc3sc4c(c23)CCCC4)n1	hcDAF-12 act 7.4 | LXRb hcDAF ctr inactive | hcDAF12 ag inactive
Cn1nc(-c2ccc(Cl)cc2)c2cc(C(=O)NCCN3CCOCC3)sc21	hcDAF-12 act 7.3 (no result: APP 5'UTR act) | LXRb hcDAF ctr inactive | hcDAF12 ag inactive
N#Cc1c(SCC(=O)Nc2nc3ccccc3s2)sc2c(O)cc(=O)[nH]c12	hcDAF-12 act 7.9 (no result: APP 5'UTR act, NF-kB neuron act) | LXRb hcDAF ctr inactive | hcDAF12 ag inactive
COC(=O)C1=C(C)N(Cc2ccc(F)cc2)C(=S)NC1c1cccc(F)c1 (centres undefined)	none (no result: APP 5'UTR act, NF-kB neuron act)
Cn1nc(-c2ccc(Cl)cc2)c2cc(C(=O)N3CCN(C(=O)c4ccco4)CC3)sc21	none
O=C(Nc1ccc2c(c1)OCO2)c1cccs1	hgDAF12 agonist 12, NF-kB neuron act 3.4, hcDAF-12 act 6.6 | LXRb hcDAF ctr inactive | hcDAF12 ag 6.1
O=S(=O)(c1cc(Cl)cc(Cl)c1)N1CCN(c2nc(-c3cccs3)nc3ccccc23)CC1	none (no result: APP 5'UTR act, NF-kB neuron act)
O=C(Nc1cc2c(ccc3ccccc32)oc1=O)C1CCCCC1	hcDAF-12 act 7.3 | LXRb hcDAF ctr inactive | hcDAF12 ag inactive
Cc1ccc2c(c1)CCCN2C(=O)c1cccs1	hcDAF-12 act 7.4 | LXRb hcDAF ctr inactive | hcDAF12 ag inactive
COc1ccccc1OCC(=O)Nc1ccc2c(c1)OCCO2	none (no result: APP 5'UTR act, NF-kB neuron act)
CCC(C)(C)C1CCC2(CC1)NC(=O)N(CC(=O)NCCc1c[nH]c3ccccc13)C2=O (centres undefined)	hcDAF-12 act 6.8 (no result: APP 5'UTR act, NF-kB neuron act) | LXRb hcDAF ctr inactive | hcDAF12 ag inactive
COc1ccccc1C(=O)O/N=C(\N)c1ccccn1	ssDAF12 agonist 2.7, hcDAF-12 act 10.8 (no result: APP 5'UTR act, NF-kB neuron act) | LXRb hcDAF ctr inactive | hcDAF12 ag 5.9
O=S1(=O)c2c(cccc2N2CCC[C@H]2CO)O[C@H]2CCN1C2	none (no result: APP 5'UTR act, NF-kB neuron act)
O=C(NCc1ccco1)C1CCCN(c2ncccn2)C1 (centres undefined)	none (no result: APP 5'UTR act, NF-kB neuron act)
Cc1ccc2nc(-c3ccc(NC(=O)CN4CCN(c5ccccn5)CC4)cc3)sc2c1	none (no result: APP 5'UTR act, NF-kB neuron act)
O=C(NC1CCCC1)N1CCC(c2nc3ccc(Cl)cc3[nH]2)CC1	none (no result: APP 5'UTR act, NF-kB neuron act)
Cn1c(CC(=O)Nc2ccccc2)nnc1SCC(=O)NC1=NCCS1	hcDAF-12 act 7.6 (no result: APP 5'UTR act, NF-kB neuron act) | LXRb hcDAF ctr inactive | hcDAF12 ag inactive
CN=Cc1nc(-c2ccccc2)oc1O	none
CCNC(=S)Nc1ccc(OCc2nc3ccccc3s2)cc1	ssDAF12 agonist 1.2, hcDAF-12 act 7.8 (no result: APP 5'UTR act, NF-kB neuron act) | LXRb hcDAF ctr inactive | hcDAF12 ag 8.2
Cc1cnc(NC(=O)CSc2nnc(-c3ccccc3)o2)s1	hcDAF-12 act 8.4 | LXRb hcDAF ctr inactive | hcDAF12 ag inactive
CCOc1ccc(/C=N/O)cc1	none
Cc1ccc(C(=O)Nc2ccc3c(c2)OCO3)cc1	APP 5'UTR act 142, hgDAF12 agonist 13, NF-kB neuron act 4.9, ssDAF12 agonist 3.3, hcDAF-12 act 20 | LXRb hcDAF ctr inactive | hcDAF12 ag 14
COC(=O)/C(C#N)=C/c1c[nH]c2ccccc12	hcDAF-12 act 8.1 | LXRb hcDAF ctr inactive | hcDAF12 ag 9.9
CCCN(CCC)CCNC(=O)c1cc2c(-c3ccc(Cl)cc3)nn(C)c2s1	hcDAF-12 act 10.6 (no result: APP 5'UTR act, NF-kB neuron act) | LXRb hcDAF ctr inactive | hcDAF12 ag 12.7
O=C(CN1C(=O)NC2(CCCCC2)C1=O)Nc1ccccc1Cl	none
Fc1ccc(-c2nc3ccc(Cl)cn3c2Cc2ccsc2)cc1	none (no result: APP 5'UTR act, NF-kB neuron act)
O=C(NCCc1c[nH]c2ccccc12)OCc1cn(Cc2c(F)cccc2F)nn1	none (no result: APP 5'UTR act, NF-kB neuron act)
CCOC(=O)C1=NOC(C(=O)NCCO)(C(=O)C2CC2)C1 (centres undefined)	none (no result: APP 5'UTR act, NF-kB neuron act)
O=C(CCc1nc2ccccc2s1)Nc1ccccc1	none
O=C(NCCc1cccc(Cl)c1)c1cc([N+](=O)[O-])ccc1Cl	hcDAF-12 act 6.7 | LXRb hcDAF ctr inactive | hcDAF12 ag inactive
CCc1ccccc1NC(=O)c1onc(C)c1Cl	hcDAF-12 act 9.4 | LXRb hcDAF ctr inactive | hcDAF12 ag inactive
Cc1cc(/C(N)=N/OC(=O)c2cccc(Cl)c2)no1	ssDAF12 agonist 1.5, hcDAF-12 act 7.1 (no result: APP 5'UTR act, NF-kB neuron act) | LXRb hcDAF ctr inactive | hcDAF12 ag inactive
Nc1ccc(-c2nnn(Cc3ccccc3)n2)cc1	none (no result: APP 5'UTR act, NF-kB neuron act)
Cc1cc(C(=O)COC(=O)C2=COCCO2)c(C)n1-c1cccc(F)c1	hgDAF12 agonist 11, ssDAF12 agonist 1.0, hcDAF-12 act 7.2 (no result: APP 5'UTR act, NF-kB neuron act) | LXRb hcDAF ctr inactive | hcDAF12 ag inactive
CCOc1ccc(N(CC(=O)Nc2cc(C)cc(C)c2)S(C)(=O)=O)cc1	none (no result: APP 5'UTR act, NF-kB neuron act)
Cn1c(/C=C/c2ccccc2)nc2ccccc21	hgDAF12 agonist 11.5, hcDAF-12 act 9.0 | LXRb hcDAF ctr inactive | hcDAF12 ag 13.9
O=C(O)c1ccc(N/N=C/c2cccc(F)c2)cc1	hgDAF12 agonist 21, NF-kB neuron act 5, ssDAF12 agonist 1.2, hcDAF-12 act 7.1 | LXRb hcDAF ctr inactive | hcDAF12 ag 10.0
CCOc1ccccc1C(=O)N1CCC(Oc2cccnc2)CC1	none (no result: APP 5'UTR act, NF-kB neuron act)

Screens: PubChem BioAssay, several laboratories
